This is a sample that favours compounds with a hit; in the whole collection about 8.9% have one here.
M1 agonist = M1 muscarinic receptor agonism; AID 626; B-score at 10 µM; CHO-M1 cells, Fluo-4 calcium fluorescence, agonist mode; stronger effect = higher value; 3% of 64,000 active;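 active = fluorescence rise, raw or as B-score row- and column-corrected plate score, outside the 99.7% band of its plate's samples, either direction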
D1 mod = D1 dopamine receptor (human) allosteric modulation | AID 641 | HEK293 D1, CRE-luciferase, dopamine EC30 potentiation; actives deviate in either direction | 5.9% of 58,000 active | P21728 | B-score at 10 µM;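 active = luminescence count or its row- and column-corrected plate score outside the 99.7% band of the plate's sample wells, on either side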
Htt clearance = mutant huntingtin protein clearance; 0.42% of 47,000 active; HeLa Exon1htt(103Q)mCFP, aggregate imaging; zero = plate's median compound well; inhibition, % at 1.5 µM;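 active = inhibition of aggregate fluorescence above about 70%, also judged a hit by eye on the cell image, limit read from the data, passing the limit was not always enough; inconclusive = no rule stated for this call; inactive = not judged a hit on image review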;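 also: cells exposed to compound for three days before fixation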
WNV protease inh = blocks West Nile virus NS2B-NS3 protease activity. 0.18% of 65,000 active. z-score (no concentration beside the values). WNV NS2B-NS3 protease, fluorogenic substrate Ex360/Em465; stronger effect = lower value. P06935; in the data active = z-score below about -3
M1 antagonist = blocks the rat M1 muscarinic receptor response to acetylcholine; AID 628; 3.4% of 64,000 active; CHO-M1 cells, Fluo-4 calcium, ACh EC80 antagonist mode; stronger effect = lower value; B-score at 10 µM;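 active = calcium fluorescence response, raw or row-and-column corrected B-score, differing from the plate sample mean either way at a set confidence level, mostly lower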
Target sequence (P08482 whole entry, looked up): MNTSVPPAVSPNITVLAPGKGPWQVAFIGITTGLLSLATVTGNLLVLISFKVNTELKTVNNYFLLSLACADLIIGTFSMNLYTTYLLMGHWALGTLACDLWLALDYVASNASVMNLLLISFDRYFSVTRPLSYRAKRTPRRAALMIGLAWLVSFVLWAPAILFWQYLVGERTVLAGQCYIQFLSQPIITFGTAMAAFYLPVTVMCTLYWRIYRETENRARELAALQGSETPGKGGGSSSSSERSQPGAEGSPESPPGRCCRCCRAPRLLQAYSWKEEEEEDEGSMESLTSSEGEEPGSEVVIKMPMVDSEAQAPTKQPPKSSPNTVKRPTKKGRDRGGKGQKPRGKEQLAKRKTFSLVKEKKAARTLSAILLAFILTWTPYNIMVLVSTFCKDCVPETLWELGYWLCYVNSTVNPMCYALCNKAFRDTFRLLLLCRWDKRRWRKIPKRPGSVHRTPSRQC
A number is an active result; i = inactive; ? = inconclusive; nt = no result shown.

SMILES	M1 agonist	D1 mod	Htt clearance	WNV protease inh	M1 antagonist
O=C(CN1CCCC1)NCC12CC3CC(CC(C3)C1)C2	i	i	nt	i	i
NC(=O)N1CC(O)CC1C(=O)Nc1ccc(Cl)c(Cl)c1 (stereo not given)	i	i	i	i	i
Cc1nn2cc(-c3ccc(-c4ccccc4)cc3)nc2s1	i	-3.96	nt	i	i
COc1ccc(NC(=O)c2cc(-c3cc(C)cc(C)c3O)n[nH]2)cc1Cl	i	i	nt	i	i
CC(=O)Nc1ccc(OCC(O)CN2CCN(c3ccc(Cl)cc3)CC2)cc1 (stereo not given)	nt	nt	i	nt	nt
Cc1cc(Nc2ccccc2Br)n2nc(C)nc2n1	i	i	nt	i	i
Cc1ccc(C)c(S(=O)(=O)C(C#N)c2nc3ccccc3nc2N2CC(C)OC(C)C2)c1 (stereo not given)	i	-2.7	i	i	i
Clc1ccc(OCCCn2cncn2)cc1Cl	i	i	i	i	i
c1ccc(-c2noc(-c3ccc4c(c3)OCO4)n2)nc1	i	-8.3	nt	i	i
CC(NC(=O)C1CCCCC1)C(c1cccs1)N1CCN(C)CC1 (stereo not given)	i	nt	nt	i	i
N#C/C(=C(/O)CN1CCOCC1)c1nc2ccccc2s1	i	i	77	i	i
CC1=C(C)C(=O)NC(Nc2nc(C)c3cc(C)cc(C)c3n2)N1 (stereo not given)	i	-3.2	i	i	i
O=C1CC(c2ccc3c(c2)OCO3)c2cc3c(cc2N1)OCO3 (stereo not given)	i	nt	nt	i	i
O=C1OCCC1Sc1nnc(-c2ccc3c(c2)OCO3)n1-c1ccccc1 (stereo not given)	i	-3.8	i	i	i
CCOc1ccc(N2CC(C(=O)Nc3ccc(S(=O)(=O)N4CCOCC4)cc3)CC2=O)cc1 (stereo not given)	i	i	nt	i	i
Cc1nnc(NCCc2ccccc2)n(N)c1=O	i	i	i	i	1.5
Cc1cccn2c(=O)c(C=NCc3ccco3)c(Nc3ccc(Cl)cc3)nc12	i	i	nt	-3.3	i
CC(C)(C)NC(=O)Nc1ccccc1C(N)=O	i	-4.3	i	i	i
COc1cccc(C(=O)Nc2nnc(C(C)C)s2)c1	i	-3.3	i	i	i
COc1ccc(CN2C(=O)c3ccccc3C2C(=O)NCc2cccnc2)c(OC)c1 (stereo not given)	i	i	nt	i	i
CC(C)CNC(=O)C1CC(=O)OC12CCCCC2 (stereo not given)	i	i	i	i	2.1
O=C(Cc1cc(=O)[nH]c(=O)[nH]1)N1CCC(Cc2ccccc2)CC1	i	i	nt	i	i
C=CCOc1nc2c(c(=O)n(Cc3ccc(Cl)c(Cl)c3)c(=O)n2C)n1C	i	nt	i	i	i
CCSc1nnc(-c2cccc(S(=O)(=O)N(C)C)c2)n1-c1cc(OC)ccc1OC	i	i	nt	i	i
CCOC(=O)CCc1c(C)nc2c(c(C)nn2C(C)(C)C)c1C	i	nt	nt	i	2.6
SMILES	M1 agonist	D1 mod	Htt clearance	WNV protease inh	M1 antagonist
COCCCn1c(C)nc2c(c1=O)c1nc3ccccc3nc1n2CCc1ccccc1	i	nt	i	i	i
COCCCN1C(=O)C(=O)/C(=C(/O)c2ccccc2)C1c1ccc(N(C)C)cc1 (stereo not given)	i	i	i	i	i
O=C(O)c1cccc(COc2ccc(CO)cc2Cl)c1	i	-7.1	nt	i	i
O=S1(=O)CCC(N=Cc2cc(Br)ccc2O)C1 (stereo not given)	i	i	i	i	i
N=c1n(CCN2CCCC2)c2ccccc2n1CC(O)c1ccco1 (stereo not given)	i	i	nt	i	i
CCCn1c(=NC(=O)c2ccncc2)c(C#N)cc2c(=O)n3cccc(C)c3nc21	20	i	nt	i	i
Cc1ccc(N=c2ssnc2Cl)cc1	nt	nt	i	nt	nt
Cn1c(=O)c(C(=O)c2ccccc2)nc2ccccc21	i	i	77	i	i
O=C(Cn1cc(C(F)(F)F)ccc1=O)N1CCN(S(=O)(=O)c2ccccc2)CC1	i	i	i	i	i
CCNc1nc2c(c(=O)n(C)c(=O)n2C)n1Cc1ccc(Cl)cc1	2.6	nt	nt	i	i
CCOC(=O)C1CCCN(C(=O)C2CCCN(S(C)(=O)=O)C2)C1 (stereo not given)	i	i	i	i	i
O=C(COC(=O)c1cn(-c2ccccc2)nc1-c1cccs1)NC1CC1	i	nt	nt	i	i
CCNC(=O)C1CC(=O)N(CC)C(=Nc2cc(Cl)c(O)c(Cl)c2)S1 (stereo not given)	i	i	nt	i	i
Cc1noc(/C=C/N(C)C)c1S(=O)(=O)N1CCc2ccccc21	i	i	nt	i	1.3
CCOC(=O)c1c(C)[nH]c(C(=O)CN2C(=O)NC(C)(c3ccc(C)cc3)C2=O)c1C (stereo not given)	i	nt	nt	i	i
COc1cc(OC)cc(C(=O)Nc2ccccc2C(=O)N2CCCC2)c1	nt	nt	i	nt	nt
CCc1ccccc1NS(=O)(=O)c1ccc2[nH]cc(C(=O)NCC3CCCO3)c(=O)c2c1 (stereo not given)	i	i	94	i	i
O=C(O)c1cc2nc(C3CC3)cc(C(F)(F)F)n2n1	i	nt	nt	i	i
CCOC(=O)c1[nH]c(C)c(C(=O)NCc2cccnc2)c1C	i	i	nt	i	i
Clc1cccc(-c2ccc(/C=N/n3cnnc3)o2)c1	i	-5.1	nt	i	i
Nc1ccc2nc(-c3ccc(N)c(Cl)c3)[nH]c2c1	nt	nt	i	nt	nt
COc1ccc(-c2nnc(CSc3nc4ccccc4c(=O)n3C)o2)cc1OC	i	8.5	nt	i	i
c1ccc(-c2noc(-c3ccncc3)n2)nc1	i	i	nt	i	i
Clc1ccc2nc(NC3=NCN(CCN4CCOCC4)CN3)nc(-c3ccccc3)c2c1	i	i	nt	i	-15
O=C(NC1CCC(NC(=O)C(F)(F)C(F)F)CC1)C(F)(F)C(F)F (stereo not given)	i	-3.2	nt	i	i
SMILES	M1 agonist	D1 mod	Htt clearance	WNV protease inh	M1 antagonist
Cn1c2ccccc2c2nnc(SCN3C(=O)c4ccccc4C3=O)nc21	i	i	nt	i	i
Cc1ccc(NC(=O)C2CCN(C(=O)NC3CCCCC3)CC2)cc1Cl	i	i	i	i	i
Cc1cc2nc(NC3=NCN(Cc4cccnc4)CN3)nc(C)c2cc1C	i	i	nt	i	-3.2
Cn1c(CNc2ccc(Cl)cc2)nc2ccccc21	i	nt	i	i	i
CCCCCn1c(SCCCC)nc2c1c(=O)[nH]c(=O)n2C	i	20	i	i	i
CC1(C)CC(=O)C2=C(C1)N(CC1CCCO1)C(=O)C2(NC(=O)c1cccnc1)C(F)(F)F (stereo not given)	i	i	i	i	i
OC(CN1CCN(c2ccccc2)CC1)c1ccc2c(c1)CCN2 (stereo not given)	i	-3	i	i	i
Cc1nc2ccccc2c2oc(C(=O)Nc3ccc4c(c3)OCCO4)cc12	i	-2.54	i	i	i
COc1cccc(NC(=O)CSc2nc3n[nH]c(C)c3c(=N)n2-c2cccc(OC)c2)c1	i	i	?	-3.1	i
Cn1c(=O)c2cc(S(=O)(=O)NCCC(=O)NCC3CCCO3)ccc2n(C)c1=O (stereo not given)	i	i	nt	i	i
Cc1ccc(CCNC(=O)C2CCCN(S(=O)(=O)c3cnc[nH]3)C2)cc1 (stereo not given)	i	i	70	i	i
O=C(CSc1nnc(CN2CCCCCC2=O)n1-c1ccccn1)NCC(F)(F)F	i	-3.3	nt	i	i
COc1cccc(-c2cc(C(=O)Nc3cc(OC)c(OC)c(OC)c3)no2)c1	2.4	i	i	i	i
O=S(=O)(c1ccc(F)cc1)N(CCO)CC(O)Cn1c2ccccc2c2ccccc21 (stereo not given)	i	i	i	-4.11	i

Assay outcomes from PubChem.
